Bioassay records from PubChem.
AmpC detergent – AmpC beta-lactamase inhibition with detergent present; P00811; AmpC hydrolysis of nitrocefin, absorbance 480 nm, 0.01% Triton; Potency, µM (doses to about 114 µM), inactives show at the highest dose activity change, negative = inhibition, actives largely listed as inhibitors; 370,000 tested, 0.041% active;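 also: 0% = no-compound wells and -100% = no-enzyme wells; nearly all actives have a fitted effect of over 25% in size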
Target sequence (P00811 whole entry, looked up): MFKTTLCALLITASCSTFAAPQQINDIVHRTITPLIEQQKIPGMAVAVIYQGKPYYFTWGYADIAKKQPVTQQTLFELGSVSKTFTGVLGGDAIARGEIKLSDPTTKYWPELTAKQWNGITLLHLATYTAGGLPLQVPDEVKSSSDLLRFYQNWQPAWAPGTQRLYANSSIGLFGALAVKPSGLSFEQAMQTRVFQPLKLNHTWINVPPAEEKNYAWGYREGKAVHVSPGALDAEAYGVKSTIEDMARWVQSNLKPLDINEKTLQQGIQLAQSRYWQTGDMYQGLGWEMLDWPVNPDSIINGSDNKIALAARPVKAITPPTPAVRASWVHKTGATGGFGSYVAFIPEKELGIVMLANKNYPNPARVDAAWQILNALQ
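AmpC (5.3 nM in the dispensed reagent) in 20 mM phosphate pH 7.0 with 0.01% (detergent screen) or 0.0001% Triton X-100 was preincubated with compounds for 15 min at room temperature. Nitrocefin was then added from an 800 uM solution, and hydrolysis was followed at 480 nm.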
AMA1-RON2 inh – AMA1-RON2 (P. falciparum) interaction inhibition | AlphaScreen AMA1-biotinylated RON2 peptide binding | Potency, µM (doses to about 58.2 µM), inactives show top-dose activity change, negative = inhibition, usual class: inhibitors | 360,000 tested, 0.2% active | AID 720542;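 also: 0% = vehicle wells and -100% = peptide control; nearly all actives have a fitted effect of over 45% in size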
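AMA1 (3D7) with his tag at 25 nM final met compounds first, then biotinylated RON2 peptide at 25 nM; detection used donor plus acceptor beads, 10 µg/mL apiece, read by AlphaScreen after 30 min at room temperature.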
AmpC no deterg – inhibitors of E. coli AmpC beta-lactamase without detergent; P00811; AmpC nitrocefin hydrolysis, absorbance 480 nm, 0.0001% Triton; Potency, µM (top dose mostly 57.1 µM), for the others: at the highest dose activity change, negative = inhibition, most hits filed as inhibitors; 330,000 tested, 0.52% active; AID 485341;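 also: plate controls were no compound for no effect and no enzyme for full effect; nearly all actives have a fitted effect of over 20% in size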
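20 mM phosphate pH 7.0 + 0.01% (detergent screen) or 0.0001% Triton X-100; 5.3 nM AmpC reagent; cpd preinc 15 min RT; nitrocefin (800 uM stock) to start; A480 q20 s × 4 min; Activity was normalised to no-enzyme and no-compound control wells.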
Sm TGR block – S. mansoni TGR enzyme inhibition. Potency, µM (top dose mostly 114 µM), for the others: at the highest dose activity change, negative = inhibition, actives largely listed as inhibitors. 360,000 tested, 3% active. purified TGR, DTNB reduction, TNB absorbance 405 nm. Q962Y6. AID 485364; also: nearly all actives have a fitted effect of over 60% in size
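TGR 20 nM + NADPH 100 uM (dispensed conc.), cpd preinc 15 min RT; start with NADPH (500 uM addition) then DTNB (15 mM addition). Kinetic TNB absorbance, 405 nm filter. Four-parameter Hill fit across titration.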
RE007 growth inh – less growth of the S. pombe RE007 Vpr strain; S. pombe RE007 Vpr strain, BacTiter-Glo ATP luminescence, 24 h; Potency, µM (doses to about 92.2 µM), for the others: at the top dose activity change, negative = less growth, usual class: inhibitors; 360,000 tested, 0.21% active; active = well fitted falling curve with a large enough effect; inconclusive = small, poorly fitted or top-dose-only effect; inactive = no such curve, though single readings can be large or run the other way; also: nearly all actives have a fitted effect of over 50% in size
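Fission yeast RE007 carrying one integrated HIV-1 vpr copy, seeded at OD 0.01 in PMG+AL medium with 23 nL pinned compound. Grown 24 h at 30 degrees; viability read by BacTiter-Glo luminescence after 5 min.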
Numbers without * were called inactive; ? = inconclusive; . = no result given; [ ] = remark or other dose. Hits are enriched below; roughly 3.2% of the tested compounds scored in any of these assays. Unless noted, calls follow the shape of the dose curve; as a rule, active = well fitted curve in the direction sought with a large enough effect; inconclusive = small, poorly fitted or top-dose-only effect, or another doubt; inactive = no such curve, though single readings can be large; an effect the other way counts as inactive or inconclusive. Unless noted, % is scaled to controls: 0 for no effect and ±100 for the full control effect; potency is read from the fitted curve at half-maximal effect.

SMILES | AmpC detergent | AMA1-RON2 inh | AmpC no deterg | Sm TGR block | RE007 growth inh
CC(C)c1ccc(S(=O)(=O)/N=C2/C=C(Sc3ncn[nH]3)C(=O)c3ccccc32)cc1 | 2% | -4%[11.6 µM] | -49% | 0.28µM* | ?
CN(C)c1nc(C=C(C#N)C#N)c(Cl)n1-c1ccc(F)cc1 | 14% | -11% | 2% | 1.8µM* | 4%
CCc1cccc(NC(=O)CSC2=NS(=O)(=O)c3ccccc32)c1 | -8% | 3% | -25% | 3.2µM* | 2%
CN1C(=O)C(Cc2cccc3ccccc23)C(=O)N(C)C1=O | -11% | 2% | -25% | 14µM* | -13%
CCOC(=O)CN(Cc1ccccc1)C(C(=O)NC1CCCCC1)c1ccccc1 (stereo unspecified) | 5% | . | . | -6% | .
COc1cccc(-n2cc3c(=O)n(C)c(=O)n(C)c3c2)c1 | ? | 3% | 60% | 45µM* | -4%
Cc1cc(S(=O)(=O)Nc2cc3c(cc2NCc2ccccc2)n(C)c(=O)n3C)ccc1F | 3% | . | . | -7% | .
O=C(NC(=S)Nc1ccc(Cl)c(C(=O)O)c1)c1ccco1 | -8% | -13% | -9% | 45µM* | 18%
Cc1ccc(S(=O)(=O)CC#CCOC(=O)c2ccc([N+](=O)[O-])cc2)cc1 | 1% | . | -14% | 0.63µM* | .
CCN1CCOC(=O)C1CC(=O)Nc1cccc(OC)c1 (stereo unspecified) | 6% | . | . | 18µM* | .
Cc1c(C(=O)NCCN(C)C)oc2c1-c1nn(Cc3ccccc3Cl)cc1CC2 | 20% | . | . | 8% | .
Cc1ccc(C)c2[nH]c(=O)c(CCNC(=O)c3ccc(S(=O)(=O)N4CCOCC4)cc3)cc12 | 10% | 0% | 221% | 1% | 1%
COc1ccc2oc(C(=O)N(Cc3ccco3)Cc3cccs3)c(C)c2c1 | -19% | -28% | 32µM* | ? | -15%
CCOC(=O)C1=C(Cc2ccc(Cl)cc2)C(=O)c2ccccc2C1=O | -15% | ? | -45% | 3.5µM* | 35µM*
COc1ccccc1Nc1ccc([N+](=O)[O-])cc1N | -12% | -4% | -18% | 1% | 9%
O=C(c1nc[nH]c1C(=O)N1CCc2ccccc2C1)N1CCc2ccccc2C1 | 3% | 6% | -6% | 3% | 5%
COCCCNC(=O)/C(C#N)=C/c1c(N2CCN(c3ccccc3)CC2)nc2c(C)cccn2c1=O | 2% | -18% | 121% | 35µM* | -18%
CN(C)S(=O)(=O)c1ccc2c(c1)nnn2CCNC(=O)Nc1ccc(Cl)cc1 | 6% | . | . | -1% | .
COc1ccc(OC)c(Nc2c3c(nc4ccccc24)CCC3)c1 | 4% | -11% | 13% | 0% | -8%
CCN(CC)c1ccc(/C=C2\SC(=O)N(C(C)C)C2=O)o1 | -7% | -13% | 29% | 1.8µM* | ?
COc1ccc(C2NC(=O)NC(O)(C(F)(F)F)C2C(=O)c2ccccc2)cc1OC (stereo unspecified) | -3% | 16% | 3% | 35µM* | 0%
O=C(NCc1ccco1)/C(=C/c1ccco1)NC(=O)c1ccc(Br)o1 | -8% | 11% | -34% | 40µM* | -6%
Cn1cnc(S(=O)(=O)N2CCC(C(=O)NCc3ccccc3Cl)CC2)c1 | 11% | . | . | 7% | .
COCC(=O)n1nc(-c2ccccc2)nc1NCc1ccc(N(C)C)cc1 | 3% | 22µM* | -6% | 7% | 9%
O=C(Oc1ccccc1)c1cccc2cccnc12 | -13% | 9% | -5% | -10% | 35µM*
SMILES | AmpC detergent | AMA1-RON2 inh | AmpC no deterg | Sm TGR block | RE007 growth inh
O=C(CSc1nc2ccccc2n1CC(=O)Nc1ccc(F)cc1F)Nc1ccc(F)cc1 | 1% | . | . | -20% | .
CC1=NN(c2nc3ccccc3[nH]2)C(=O)/C1=C/N(C)C | -1% | 42% | -11% | 5% | 7.9µM*
Cc1ccc(CN2CCN(Cc3ccncc3)CC2CCO)o1 (stereo unspecified) | 2% | 4% | -16% | 20µM* | -19%
Cc1cc(C)c2c(CC(=O)Nc3ccccc3C(F)(F)F)coc2c1 | -3% | . | . | -6% | .
Cc1ccc(C)c(Cn2c(=O)n(CC3CCC(C(=O)N4CCOCC4)CC3)c(=O)c3sccc32)c1 (stereo unspecified) | 18% | . | . | -7% | .
CN(CCO)c1cc(Sc2nc3ccccc3s2)c2nonc2c1[N+](=O)[O-] | -4% | -3% | -21% | 0.32µM* | -2%
Nc1cccnc1Sc1ccc(Cl)cc1 | 6% | 28% | -18% | -16% | -27%[3.69 µM]
O=C(c1ccc2c3c(cccc13)CC2)C1CCCN(C(=O)c2ccc(=O)[nH]c2)C1 (stereo unspecified) | -4% | -1% | 63% | 40µM* | -4%
CCOc1ccc(CCNCc2c(C(=O)O)c(C)n(Cc3ccccc3F)c2C)cc1 | 2% | . | . | -11% | .
COc1ccc(CCNC2CC(=O)N(CCc3ccccc3)C2=O)cc1OC (stereo unspecified) | ? | 18% | 54% | 0% | -3%
N#C/C(=C/c1ccc(N2CCCCCC2)o1)c1ccc(Cl)cc1 | -8% | -14% | -15% | ? | 25µM*
CC(C)=CCc1c2c(c3occ(-c4ccc(O)cc4)c(=O)c3c1O)C=CC(C)(C)O2 | -1% | 0% | 16µM* | 7% | -11%
Cn1cnc(C(=O)N2CCN(c3ccccc3)CC2)c1C(=O)N1CCN(c2ccccc2)CC1 | 1% | -8% | 102% | 20µM* | 22%
COc1cc2c(cc1OC)C(COc1cc(C)cc(C)c1)N(C(=O)c1ccc(S(=O)(=O)N3CCCC3)cc1)CC2 (stereo unspecified) | 6% | . | . | 14% | .
Cc1ccc(-c2nc3ccc(Cl)cn3c2Nc2ccc3c(c2)OCCO3)o1 | 8% | . | . | 28µM* | .
O=S(=O)(c1ccc(-c2csc(=Nc3ccc(F)cc3)n2CCCCCCO)cc1)N1CCCC1 | -2% | . | . | -2% | .
CCN1C(=O)[C@H]2[C@@H](c3ccc(-c4cccc(Cl)c4)c(OC)c3)N[C@@](Cc3ccccc3)(C(=O)OC)[C@H]2C1=O | ? | 12% | 14% | 28µM* | 2%
COc1ccc(/C(C)=N/OC/C(O)=C(\C#N)c2nc3ccccc3[nH]2)c(OC)c1 | -12% | 82% | 14µM* | -12% | 0%
COc1ccc(N2CCN(C(=O)C(CC(C)C)NS(=O)(=O)c3ccc4nc(C)sc4c3)CC2)cc1 (stereo unspecified) | -9% | . | . | 2% | .
Cc1ccc(C)c(N2CCN(CCCNC(=O)c3cnn(-c4ccc(F)cc4)c3C3CCN(C(=O)OC(C)(C)C)CC3)CC2)c1 | 12% | . | . | 5% | .
Cc1ccc(S(=O)(=O)NC(CC(=O)N2CCOCC2)c2ccco2)cc1 (stereo unspecified) | 5% | -1% | 0.14µM* | -3% | 23%
COc1cc(-c2noc(CCCC(=O)NCc3ccco3)n2)cc(OC)c1OC | -14% | ? | 4% | 45µM* | 31%
COc1ccc(C2CC(=O)N(C)c3ccccc3S2)cc1 (stereo unspecified) | -5% | -3% | -16% | -6% | 23%
